PNC inhibitor: blocks assembly of the perinucleolar compartment. PC3M PTB-GFP, PNC prevalence imaging, 16 h; stronger effect = lower value. activity change (PNC), negative = inhibition, % at 10 µM. actives 3.1% (n = 140,000);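 active = readout at or below -70, meaning at least 70% loss of cells showing the perinucleolar compartment, a nuclear body marking cancer cells; inconclusive = readout between -30 and a set limit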
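Read-out is percentage of cells bearing a perinucleolar compartment, from automated 20x imaging of fixed, Hoechst-stained PC3M PTB-GFP cells. Cells were seeded 4 h, then exposed 16 h to compound (23 nl of library stock) in duplicate plates.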
HPGD block: inhibitors of human 15-hydroxyprostaglandin dehydrogenase (HPGD); actives 4.3% (n = 150,000); purified HPGD, NADH fluorescence kinetic, PGE2 substrate; Potency, µM, usual class: inhibitors; active = well fitted inhibition curve with a large enough effect, not every such curve was filed as active; inconclusive = small, poorly fitted or top-dose-only effect, or another doubt; inactive = no such curve, though single readings can be large or run the other way
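NADH formation kinetics: reaction with 30 uM PGE2 and 1 mM NAD+ (final), 20 nM enzyme, Tris-HCl pH 8 with Tween 20, after 15 min compound preincubation at room temperature. Fluorescence change, last versus first of five reads.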
ALDH1A1 block: inhibitors of human aldehyde dehydrogenase 1A1. P00352. Purified ALDH1A1, NADH fluorescence, propionaldehyde substrate. Potency, µM (doses to about 75.3 µM), usual class: inhibitors. actives 7.3% (n = 220,000); active = well fitted inhibition curve with a large enough effect, not every such curve was filed as active; inconclusive = small, poorly fitted or top-dose-only effect, or another doubt; inactive = no such curve, though single readings can be large or run the other way
aGal spleen mod: alpha-galactosidase A (human) modulation; P06280; human spleen homogenate, 4MU-alpha-Gal fluorescence, 40 min; Potency, µM (titrated, usually from 80 µM), usual class: inhibitors; actives 0.008% (n = 240,000); AID 2107
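Inhibition or activation of alpha-galactosidase in human spleen homogenate is scored by 4-MU fluorescence after 40 min at 37C, pH 5.0, with 1 mM substrate. AC50s come from concentration-response fitted to the Hill equation.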
GLA inh pH 4.5: inhibitors of human alpha-galactosidase A at pH 4.5. P06280. purified enzyme, 4-MU-alpha-Gal fluorescence, pH 4.5. activity change, negative = inhibition, % at 105 µM. 230,000 tested, under 10 active
Target sequence (P06280 whole entry, looked up): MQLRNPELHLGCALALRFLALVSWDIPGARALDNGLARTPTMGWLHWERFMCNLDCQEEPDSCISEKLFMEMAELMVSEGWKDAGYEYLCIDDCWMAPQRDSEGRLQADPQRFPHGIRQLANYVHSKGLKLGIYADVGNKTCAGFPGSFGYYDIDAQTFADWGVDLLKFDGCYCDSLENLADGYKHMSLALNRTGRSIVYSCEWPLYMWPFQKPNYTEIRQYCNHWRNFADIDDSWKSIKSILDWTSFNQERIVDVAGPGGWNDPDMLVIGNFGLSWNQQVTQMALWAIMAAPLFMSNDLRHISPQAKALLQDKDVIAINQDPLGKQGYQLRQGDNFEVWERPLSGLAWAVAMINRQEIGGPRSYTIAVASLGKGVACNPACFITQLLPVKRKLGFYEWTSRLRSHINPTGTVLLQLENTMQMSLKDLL
ALOX12 inhib: 12-hLO (ALOX12) enzyme inhibition; purified 12-hLO, xylenol orange hydroperoxide absorbance; Potency, µM (highest dose often 57.1 µM), usual class: inhibitors; actives 0.12% (n = 150,000); note: nearly all actives have a fitted effect of over 55% in size
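150 nM 12hLO, 25 mM Hepes pH 7.0 + 0.01% Triton X-100; cpd preinc 15 min RT; 40 uM arachidonic acid, 30 min RT; Fe-XO 30 min; A573/A405 ratio as read-out.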
Large screens that a line does not name were inactive. A selection: hits, their analogues and other compounds. The true share with any hit is near 10%. Unless noted, calls come from the whole dose curve; as a rule, active = well fitted curve in the direction sought with a large enough effect; inconclusive = small, poorly fitted or top-dose-only effect, or another doubt; inactive = no such curve, though single readings can be large; an effect the other way counts as inactive or inconclusive.

CCCCC(CCC(=O)O)(C(=O)OCC)c1csc(Nc2ccc(OCC)cc2)n1 (stereo not drawn)	GLA inh pH 4.5 inconclusive (no result: PNC inhibitor, HPGD block, ALDH1A1 block, ALOX12 inhib)
NCC1CCC(C(=O)O)CC1 (stereo not drawn)	none (no result: PNC inhibitor)
Cc1ccccc1C(=O)O/N=C(\N)c1cccc([N+](=O)[O-])c1	HPGD block 2.8µM, ALDH1A1 block inconclusive
CCCCn1cnc2c(oc3nc4c(cc32)CCCC4)c1=O	ALDH1A1 block 1.3µM (no result: PNC inhibitor, HPGD block, ALOX12 inhib)
CCOC(=O)C1=C(c2ccccc2)OC(N)=C(C#N)C1c1cccnc1 (stereo not drawn)	none (no result: PNC inhibitor, HPGD block, ALOX12 inhib)
CC1(C)S[C@@H]2[C@H](NC(=O)COc3ccccc3)C(=O)N2[C@H]1C(=O)O	none (no result: PNC inhibitor)
COC(=O)c1ccccc1NC(=O)CSCC(=O)Nc1ccccc1OC	none
O=C(CNc1ccc(Cl)cc1)c1ccc(Br)cc1	ALDH1A1 block 10µM (no result: PNC inhibitor, HPGD block, ALOX12 inhib)
O=C(CCS(=O)(=O)c1cccc2nsnc12)N1CCN(Cc2ccc3c(c2)OCO3)CC1	ALDH1A1 block inconclusive
CCOC(=O)c1c(C)c(C(=O)NCCOC)c(C)n1CC	HPGD block 8.9µM
COc1cc2cccc(OC)c(=O)c2c(OC)c1OC	none (no result: PNC inhibitor, HPGD block, GLA inh pH 4.5, ALOX12 inhib)
[O-]/[N+](=C\c1ccc(OC(F)F)cc1)c1ccccc1	ALDH1A1 block 7.9µM
Cc1ccc(-c2n[nH]c(=S)n2/N=C/C=C/c2ccccc2[N+](=O)[O-])cc1	HPGD block 2.8µM
CO/N=C(/C(=O)N[C@@H]1C(=O)N2C(C(=O)O)=C(COC(N)=O)CS[C@H]12)c1ccco1	ALDH1A1 block inconclusive (no result: PNC inhibitor, GLA inh pH 4.5)
CCOC(=O)C1=NN(C(=O)c2ccccc2)C(O)(c2ccc(C)cc2)C1 (stereo not drawn)	PNC inhibitor -95
COc1ccc(-c2[nH]ncc2C=O)cc1	none
CCOC(=O)Cn1c(=O)n(Cc2ccco2)c(=O)c2ccc(C(=O)NC3CCCC3)cc21	ALDH1A1 block 7.9µM
Cc1ccccc1NC(=O)CSCCN1C(=O)c2ccccc2C1=O	HPGD block inconclusive, ALDH1A1 block inconclusive
COc1ccc(Nc2nc(Nc3ccc(OC)cc3OC)nc(N3CCN(C)CC3)n2)c(OC)c1	none
COc1ccc(C2=NN(CN3C(=O)C(=O)c4ccccc43)C(c3ccc(Br)cc3)C2)cc1 (stereo not drawn)	ALDH1A1 block 0.282µM
Cc1cc(Cl)ccc1OCCCC(=O)N1CCCCC1	HPGD block 6.3µM
Cc1nnsc1C(=O)NC(C)C12CC3CC(CC(C3)C1)C2 (stereo not drawn)	none
CCCn1nnnc1NC(=O)CSc1ccc(Cl)cc1	HPGD block 16µM
COc1cccc(C(=O)NC(=S)Nc2ccc3oc(=O)ccc3c2)c1	ALDH1A1 block 1.4µM (no result: HPGD block)
c1ccc(-n2nnnc2SCCCSc2nc3ccccc3s2)cc1	HPGD block 11µM, ALDH1A1 block 1.3µM
CC(=O)Nc1ccc2nc(-c3cccnc3)[nH]c2c1	PNC inhibitor -100.0, HPGD block inconclusive, ALDH1A1 block inconclusive
CC1CCC2C(=O)N(c3ccc(C(=O)Oc4cccc5cccnc45)cc3)C(=O)C2C1 (stereo not drawn)	ALDH1A1 block inconclusive (no result: HPGD block)
COCCn1c(NC(=S)NC(=O)C2CC2)cc(=O)[nH]c1=O	ALDH1A1 block 0.631µM (no result: PNC inhibitor, HPGD block, ALOX12 inhib)
COC(=O)CSc1cc([N+](=O)[O-])ccc1NC(=O)OC	ALDH1A1 block inconclusive, aGal spleen mod 35µM (no result: PNC inhibitor, HPGD block, ALOX12 inhib)
CC(=O)OCC1OC(c2ccc(C(C)=O)cc2)C=CC1OC(C)=O (stereo not drawn)	none (no result: PNC inhibitor, HPGD block, GLA inh pH 4.5, ALOX12 inhib)
OCC1(CCc2ccccc2)CCN(Cc2cccn2-c2cccnc2)CC1	none (no result: PNC inhibitor, HPGD block, ALOX12 inhib)
COCCN1C(=O)C(O)=C(C(=O)c2cccs2)C1c1ccccc1 (stereo not drawn)	none
CC1=C(C(=O)Nc2ccccc2C(F)(F)F)C(c2ccc(C)s2)NC(=S)N1 (stereo not drawn)	ALDH1A1 block 0.63µM (no result: PNC inhibitor, HPGD block, ALOX12 inhib)
C/C(CCc1oc2ccc(Cl)cc2c1-c1ccc(C)o1)=N\O	PNC inhibitor inconclusive, HPGD block 31.6µM, ALDH1A1 block 4.47µM

Bioassay records: PubChem BioAssay, National Center for Advancing Translational Sciences (NCATS)
